Each structure is given as a SMILES string. Inconclusive results are not listed. Active and inactive are the calls of the source. Unless noted, calls follow the shape of the dose curve; as a rule, active = well fitted curve in the direction sought with a large enough effect; inconclusive = small, poorly fitted or top-dose-only effect, or another doubt; inactive = no such curve, though single readings can be large; an effect the other way counts as inactive or inconclusive.

The nature of test [1]: P-glycoprotein substrates identified in KB-8-5-11 adenocarcinoma cell line, qHTS therapeutic library screen (AID 1346987). Also: nearly all actives have a fitted effect of over 65% in size. Also: potency is read from the fitted curve at half-maximal effect. The procedure, abridged:
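In this qHTS, P-gp-rich KB-8-5-11 cells received library compounds across a concentration range. Viability was quantified by luminescence after 72 h at 37 degree C.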
(In general: In qHTS, concentration-response curves come from the screen itself.)

In test [2] the target is Glutathione peroxidase 1 (Homo sapiens) (UniProt P07203). Description: Primary qHTS Assay for Inhibitors of Recombinant Selenoprotein Glutathione Peroxidase 1 (GPX1) (AID 1845191). Also: nearly all actives have a fitted effect of over 65% in size. The procedure, abridged: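 GPX1 10 nM, GR 100 nM, GSH 1 mM, NADPH 0.5 mM, CHP 0.5 mM (final). 30-min cpd preincubation, RT. Ex340/Em450 read t=0, t=15 min.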
Glutathione peroxidase 1 (Homo sapiens), sequence (P07203 whole entry, looked up): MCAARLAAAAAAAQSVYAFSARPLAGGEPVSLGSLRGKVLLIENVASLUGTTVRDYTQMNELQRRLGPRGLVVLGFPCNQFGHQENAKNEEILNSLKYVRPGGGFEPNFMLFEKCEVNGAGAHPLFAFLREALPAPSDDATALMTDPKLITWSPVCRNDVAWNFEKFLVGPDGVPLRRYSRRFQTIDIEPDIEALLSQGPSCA
The nature of test [3]: qHTS to identify inhibitors of the type 1 interferon - major histocompatibility complex class I in skeletal muscle: primary screen against the NCATS Mechanism Interrogation Plate v5.0 (MIPE) Libary (AID 1347411).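 Also: plate controls were vehicle for no effect and reference inhibitor for full effect; nearly all actives have a fitted effect of over 65% in size.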 The procedure, abridged:
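HLA-B HiBit myoblasts, dexamethasone-free medium + 4 ng/ml IFN-b, 24 h compound, 11-pt 1:3 from 46 uM final. Readout: Nano-Glo HiBiT lytic luminescence after 10 min lysis, RT.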

A short description of test [4]: Primary qHTS for inhibitors of nuclear receptor binding SET domain protein 2 (NSD2) in an isogenic RCH-ACV NSD2 p.E1099K mutant (9B) (AID 1645876). Also: potency is read from the fitted curve at half-maximal effect; nearly all actives have a fitted effect of over 70% in size.
The nature of test [5]: Primary qHTS for inhibitors of nuclear receptor binding SET domain protein 2 (NSD2) in an RCH-ACV wild type WT cells (2C) (AID 1645877). Also: potency is read from the fitted curve at half-maximal effect; nearly all actives have a fitted effect of over 70% in size.
For test [6], the target named is Phospholipid hydroperoxide glutathione peroxidase GPX4 (Homo sapiens) (UniProt P36969). Put plainly: Primary qHTS Assay for Inhibitors of Recombinant Selenoprotein Glutathione Peroxidase 4 (GPX4) (AID 1845192). Also: series mostly up to about 50 µM; nearly all actives have a fitted effect of over 65% in size. The settings on record: outcome: dose series up to 50 µM unless noted. The procedure, abridged:
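qHTS, GR-coupled: GPX4 200 nM + cpd 30 min RT → GSH 1 mM, NADPH 0.5 mM, GR 100 nM → CHP 0.5 mM start; fluor 340/450 at t0 and t15 min; no-enzyme wells as control.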

Test [7] can be described thus: qHTS drug screen for cell cycle checkpoint inhibitors in PARPi-resistant BRCA-mutant ovarian cancer cell lines. (AID 1963452; calls by dose curve). As to conditions: PEO1/OlaR viability, CellTiter-Glo luminescence, 96 h, stronger effect = lower value. The procedure, abridged: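 PEO1, PEO4 and PEO1/OlaR ovarian cancer cells, 600 per well, exposed 96 h at 37C to a dilution series. Viability read by CellTiter-Glo luminescence, normalized to DMSO and empty wells; activity summarized as Z-AUC.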

Phospholipid hydroperoxide glutathione peroxidase GPX4 (Homo sapiens), sequence (P36969 whole entry, looked up): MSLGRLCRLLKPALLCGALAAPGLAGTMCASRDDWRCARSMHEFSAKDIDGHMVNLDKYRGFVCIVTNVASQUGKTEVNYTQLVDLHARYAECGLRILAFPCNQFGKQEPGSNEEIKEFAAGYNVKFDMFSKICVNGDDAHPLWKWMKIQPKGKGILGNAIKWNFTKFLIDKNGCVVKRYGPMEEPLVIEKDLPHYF

Take `O=C(/C=C/c1cccnc1)c1ccncc1`: the Potency result in test [1] and in test [2] was “inactive” each time.
For `CCCCCCCCCCC(O)C1C=CC2C(=O)N(c3ccccc3)C(=O)C2N1Nc1ccc([N+](=O)[O-])cc1` (stereo not given), the Potency result in test [1] and in test [2] was “inactive” throughout.
Take `CNc1ncc2cc(-c3cc(NC(=O)NCCC(C)(C)C)c(F)cc3C)c(C)nc2n1`: the Potency in test [1] is 4610 nM (active); in test [4] it was 417 nM (active); in test [5], 590 nM (active). For the same molecule, the Potency result in test [3], in test [2] and in test [6] was “inactive” in each case. Further, the Z-AUC in test [7] was -1.04 (inactive); in test [7] (measured here: PEO1 parental Z-AUC), -0.267; in test [7] (measured here: PEO4 Z-AUC), -0.215.
Take `CC(C)(C)n1nc(-c2cccc3ccccc23)c2c(N)ncnc21`: the Potency result in test [1] and in test [2] was “inactive” each time.

(Values after PubChem BioAssay (NCATS).)
